Screening results: PubChem BioAssay, National Center for Advancing Translational Sciences (NCATS)
Pf Dd2 inh: inhibitors of Plasmodium falciparum Dd2 growth. P. falciparum Dd2 growth, SYBR Green, 72 h. 4.3% of 120,000 active. Potency, µM (top dose mostly 28.9 µM), inactives show top-dose activity, negative = inhibition, most hits filed as inhibitors; active means well fitted inhibition curve with a large enough effect;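 further: plate controls were DMSO vehicle for no effect and reference drug for full effect; nearly all actives have a fitted effect of over 65% in size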
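Infected erythrocytes (Dd2, 0.3% parasitemia, 2.5% hematocrit final) are added to compound in RPMI-1640/Albumax II medium, grown 72 h at 37C in low oxygen, then lysed with saponin/Triton-X containing SYBR Green and read by fluorescence.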
Numbers without * were called inactive; i = inactive; [ ] = remark or other dose. Shown is part of a subset that was picked to be rich in hits. Potency means the concentration at half of the fitted maximal effect.

SMILES	Pf Dd2 inh
COc1cc(=O)n2c(c1C(=O)Nc1cc(C)ccc1F)CCCC2	3%
CS(=O)(=O)N1CCN(C(=O)N2CCOCC2)[C@@H](C(=O)N[C@@H](CC2CCCCC2)C(N)=O)C1	-5%
O=[S+]1([O-])NCC2(CCCN(Cc3ccc(Cl)cc3)C2)Oc2ncccc21 (stereo not drawn)	-29%
c1ccc(C2=NOC3(CCCN(Cc4cccnc4)C3)C2)nc1 (stereo not drawn)	21%
Cc1ccc(CN2C(=O)OC(c3cccc(NC(=O)c4cccs4)c3)C2C(=O)NC2CC2)cc1 (stereo not drawn)	-18%
O=C(Cn1nnc(-c2ccc(Cl)cc2)n1)NCc1ccc(F)cc1	-4%
COc1cc2c(cc1OC)C(CNC(=O)c1ccccc1C)N(C(=O)Nc1cccc(C)c1)CC2 (stereo not drawn)	i
O=C(Cc1ccc(O)cc1)N1Cc2ccccc2CC2(CCN(Cc3ccncc3)C2)C1 (stereo not drawn)	7.9µM*
CC(C)NS(=O)(=O)c1cc(C(=O)O)cc(-n2cccn2)c1	-13%
COc1cccc(-c2noc(COC(=O)C3=CN(C)S(=O)(=O)N=C3C)n2)c1	13%
Cc1ccc(S(=O)(=O)N2CCCC3(CCC(=O)N(C4CC4)C3)C2)cc1C (stereo not drawn)	2%
COCCN1CCN(C[C@@H]2C=C(C)[C@H](Cc3nnc(COc4ccc(F)cc4)o3)C[C@H]2C(C)C)CC1	5µM*
Cn1cc(C2CCN(C(=O)c3c(Cl)cc(Cl)cc3Cl)CC2)c2ccccc21	8.9µM*
CCOC(=O)c1ccccc1Nc1cc(C)nc2nc(-c3ccco3)nn12	10µM*
COc1ccc2c(CNCc3cccs3)c(C(=O)O)n(Cc3ccc(F)cc3)c2c1	-3%
Cc1ccc(CN2CC[C@H](c3nc4ccc(C(F)(F)F)cc4[nH]3)C2)cc1	11µM*
CCOc1ccccc1C1NC(=O)N(CC(=O)Nc2c(C)cccc2CC)C2=C1C(=O)OC2 (stereo not drawn)	i
CC(C)(C)NC(=O)N1CCCCCCNC(=O)[C@@H]2C[C@@H](C(=O)N3CCc4ccccc4C3)C[C@@H]21	4.5µM*
COc1ccc(NC(=O)N2CCC3(CC2)SCC(=O)N3c2ccc(Cl)cc2)cc1	i
COc1ccc(CN2C(=O)[C@@H]3C[C@@H](CN3C(=O)c3cnccn3)Oc3ccccc32)cc1	-26%[44.1 µM]
CC(=O)Nc1ccc(S(=O)(=O)Nc2nc3n(n2)C(c2ccccc2)C=C(c2ccc(Cl)cc2)N3)cc1 (stereo not drawn)	13%
CN1Cc2nc(Nc3ccccc3F)ccc2OCC1=O	11%[44.1 µM]
CCOc1ccccc1NC(=O)N1CCCC(Cn2cnc3cccnc32)C1 (stereo not drawn)	i
COc1cc(NC(=O)Cn2nc3n(c2=O)CCCC3)cc(OC)c1OC	43%
CCNC(=O)N[C@H]1[C@H](O)[C@H](O)C[C@@H]1c1ccncc1	-16%[44.1 µM]
SMILES	Pf Dd2 inh
O=c1[nH]ccn1C1CCN([S+](=O)([O-])c2cccs2)CC1	24%[44.1 µM]
Cc1cccc(Cn2c(=O)n(CC3CCC(C(=O)NC(C)C)CC3)c(=O)c3sccc32)c1 (stereo not drawn)	-5%
O=C1CCN(C(=O)c2ccsc2)CCCCCCN1	4%
F[C@@H]1CN(Cc2ccc(C(F)(F)F)cc2)C[C@@H]1OCc1nc2ccccc2[nH]1	-6%[44.1 µM]
COCCCNC(=O)c1ccc(CSc2nc3cccnc3n2Cc2ccc(OC)cc2)cc1	-15%
O=C(c1n[nH]c2ccccc12)N1CCC(N2C(=O)C(OCC3CC3)C23CCCCC3)CC1 (stereo not drawn)	4.5µM*
Cn1c(=O)[nH]cc(CC(=O)N2C[C@H](C3CC3)[C@@H](N)C2)c1=O	-6%
COC(=O)c1ccc(OCC2c3cc(OC)c(OC)cc3CCN2C(=O)COc2ccc(Cl)cc2)cc1 (stereo not drawn)	10µM*
COc1cc2c(cc1OC)C(CNC(=O)CC(C)C)N(C(=O)Nc1cccc(F)c1)CC2 (stereo not drawn)	i
CCOc1ccc2c(n1)CCN(C(=O)Cc1c(C)noc1C)C2	i
Cc1cc(C)n2nc(-c3ccc(Cl)cc3)nc2n1	i
Cn1c(C(=O)NCc2ccoc2)nc2nc(-c3ccccc3)c(Cl)cc21	-5%[44.1 µM]
Cc1cccc(C(=O)N2CCCC(c3nc(C(C)C)no3)CCNC(=O)CC2)c1 (stereo not drawn)	-10%
O=S(=O)(c1ccc2nc(Nc3cccc(F)c3)ccc2c1)N1CCCC1	-15%
COc1ccc(-c2noc([C@@H](C)N(C)C)c2C(=O)O)cc1	12%[44.1 µM]
Cc1ccc(C(=O)N2CCC(Oc3ccc(C(=O)N4CCOCC4)cn3)CC2)cc1	4%
COc1ccc(-c2ccc3nc(-c4ccccc4Br)oc3c2)c(OC)c1OC	-2%
N#Cc1ccc(C(=O)Nc2ccc3c(N4CCCCC4)ncnc3c2)cc1	8.9µM*
O=C(c1ccc(Cl)cc1)N1CC2(CCN(C3CCCCC3)CC2)Cc2ccccc21	7.1µM*
O=C1CC(c2ccccc2)N(C(=O)CNC(=O)c2cccs2)CCCCCN1 (stereo not drawn)	13%
